In the experiment the target is AMP-activated protein kinase, AMPK (Homo sapiens) (UniProt P54646+O43741+P54619+Q9UGJ0+Q9Y478+Q13131+Q9UGI9). The experiment is described as follows: AMP-dependent Kinase enzyme assay. An in vitro enzyme assay that detects ADP turnover that is directly proportional to AMPK activity. This uses naive AMPK that is activated during the assay with MK-8722. Format: functional. The arrangement: scale not given: direction of the effect not stated beside the values. The conditions noted are these: 30 µM.
Take `Cc1cn2c(n1)C(CNCc1cnn3ccccc13)CCC2` (stereo not given): the Percent Effect is -1.25%.

On to `O=C(NCc1cccnc1N1CCCCC1)c1ccc2c(c1)OCO2`, for which the Percent Effect is -2.38%.

`c1nc(N2CCCC2)cnc1C1CCNCC1`: the Percent Effect stood at 11.5%.

For the compound `N#Cc1ccc(SCCC(=O)Nc2ccc(CC(N)=O)cc2)cc1`, the Percent Effect was found to be 0.314%.

Regarding `CC(O)CN1CCN(Cc2coc(-c3cccc(Cl)c3)n2)CC1` (stereo not given), the Percent Effect was -7.56%.

On to `NCc1ccnc(Oc2ccc(F)cc2)c1`, for which the Percent Effect came to 14.1%.

For the compound `Cc1ccccc1Cc1nc(CSc2nnc(N)n2C)no1`, the Percent Effect was 2.88%.

For `NC(=O)COc1ccc(CN2CCC3(CC2)[C@H](O)C[C@@H]3O)cc1Cl`, the Percent Effect was determined as 8.11%.

Take `CCC1(CC)CC(=O)N(CC(O)c2cc(F)ccc2F)C1=O` (stereo not given): the Percent Effect is 11.8%.

Turning to `Cc1cc(N2CCC3(CCCN(CCO)C3=O)C2)nc(C)c1C#N` (stereo not given), the Percent Effect was 14.2%.

For the compound `FC(F)(F)c1cccc(OC2CCN(Cc3ccccn3)CC2)c1`, the Percent Effect is 2.09%.

Take `COc1ccc2c(c1)Cc1c-2nc(N)c(C#N)c1C1CCOC1` (stereo not given): the Percent Effect is -32.8%.

As to `CCc1ccccc1Nc1noc2c1CN(C(=O)c1ccn(C)n1)CC2`, the Percent Effect was -1.29%.

Consider `CC(c1nc(-c2cccnc2)no1)N(C)CCCOc1ccccc1` (stereo not given), for which the Percent Effect is -4.41%.

With `COCc1ccccc1NC(=O)CCNC(=O)c1ccoc1`, the Percent Effect is -3.07%.

As to `CC1(C)OC(=O)N(CC(=O)N2CCC(c3ccccc3F)C2)C1=O` (stereo not given), the Percent Effect came to 12.7%.

Consider `CCc1nnc(C(C)N2CCN(CCC(C)(C)C)CC2)o1` (stereo not given), for which the Percent Effect was 8.59%.

Turning to `CCCn1nc(C)c(CN2CC3(CCOC3)CCC2=O)c1C` (stereo not given), the Percent Effect stood at 1.7%.

For the compound `COCC1CCN(c2ccnc3ccsc23)C1` (stereo not given), the Percent Effect was determined as 4.92%.

Consider `Cc1nc(C)c(C(=O)N2CCc3c(C)cccc32)o1`, for which the Percent Effect stood at 4.71%.

`CC(C)c1nccn1CC1CCCN1Cc1nc2ccccc2n1C` (stereo not given): the Percent Effect is 4.02%.

Regarding `c1ccc(-c2cc(CN3CCCCCC3c3ccco3)on2)nc1` (stereo not given), the Percent Effect amounted to 8.41%.

As for `Cn1ccc(C(=O)N2CCCCC2c2cc(CCO)[nH]n2)n1` (stereo not given), the Percent Effect was 30.2%.

Consider `COCCN(Cc1sccc1C)C(=O)COc1ccccc1O`, for which the Percent Effect turned out to be 2.3%.

In the case of `O=C1CCCCCN1Cc1nc(C2(c3ccc(F)cc3)CCOC2)no1` (stereo not given), the Percent Effect came to 8.29%.

For `COc1cccc(CCC(=O)Nc2cnc3c(c2)c(C)nn3C)c1OC`, the Percent Effect was 5%.

Take `COCCN(C)C[C@@H]1CN(c2nc(C)cc(C)n2)C[C@@H]1CO`: the Percent Effect came out at 2.16%.

Turning to `COc1ccc([C@@H]2CN(C(=O)CCCc3cn[nH]c3)C[C@H]2N(C)C)cc1`, the Percent Effect amounted to 2.77%.

As to `O=C(c1ccc2[nH]cnc2c1)N1CCC(Oc2ccccn2)CC1`, the Percent Effect is 3.35%.

For the compound `CN(C)CCN(Cc1ccc(Cl)cc1)C(=O)c1ccn(C)c(=O)c1`, the Percent Effect was 6.12%.

`Cc1ncc(C(=O)N2CCOC(C(=O)N3CCCCC3)C2)c(C)n1` (stereo not given): the Percent Effect was -4.59%.

As for `CN(CCC#N)C(=O)Cn1cnc2c(Br)cccc2c1=O`, the Percent Effect is 2.35%.

On to `CN(Cc1nncn1C)C(=O)c1cc(COc2ccccc2)[nH]n1`, for which the Percent Effect was -7.68%.

As for `O=C(Cn1cnc2ccsc2c1=O)c1ccc2c(c1)OCCO2`, the Percent Effect was -4.28%.

As to `Cc1c(NC(=O)c2ncn[nH]2)cccc1C(=O)NC(C)(C)C`, the Percent Effect stood at 5.84%.

On to `CCc1nc(CSc2nnc(N)n2C2CC2)no1`, for which the Percent Effect stood at 7.62%.

As for `CC(C)(C)SCCN1CC(=O)N2CC[C@@H](O)C[C@H]2C1=O`, the Percent Effect is 3.02%.

Regarding `CN1CCOC(CNCC(=O)NCCCc2ccccc2)C1` (stereo not given), the Percent Effect was -10%.

As to `Cc1cc(CNC(=O)c2cc(NC(=O)C(C)C)ccc2Cl)no1`, the Percent Effect was found to be 4.16%.

`CN1CCCCC1Cc1nc2c(cc1C(N)=O)CCC2` (stereo not given): the Percent Effect is -4.26%.

(Values after ChEMBL document CHEMBL3988442, “University of Dundee, Small-Polar-MMV Screening Library” (2021).)
